NS1 function inh = qHTS Assay for Inhibitors of Influenza NS1 Protein Function; 270,000 tested, 0.4% active; Potency, µM (top dose mostly 46.1 µM), inactives show top-dose activity, positive = more growth; note: actives are rising curves; nearly all actives have a fitted effect of over 50% in size
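OD600 was taken as the measure of yeast growth restored by compound in an NS1-expressing S. cerevisiae strain. Cells had been washed out of glucose medium and diluted 1:100 into galactose -URA medium, pH 6.0.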
Pf growth 96h = Primary qHTS for delayed death inhibitors of the malarial parasite plastid, 96 hour incubation | P. falciparum luciferase reporter growth, 96 h | Potency, µM (highest dose often 28.7 µM), without a hit: at the top dose activity change, negative = inhibition, usual class: inhibitors | 320,000 tested, 6.9% active | AID 504834, 2011; active = well fitted inhibition curve with a large enough effect; inconclusive = small, poorly fitted or top-dose-only effect, or another doubt; inactive = no such curve, though single readings can be large or run the other way; note: % is set by controls: 0 for no effect and ±100 for the full control effect
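P. falciparum expressing integrated firefly luciferase, in erythrocytes at 2% hematocrit, 0.05% parasitemia, incubated with compounds 96 h at 37 C, 5% CO2. Growth inhibition read as loss of luminescence; two-generation exposure targets delayed-death apicoplast inhibitors.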
Pf growth 48h = Primary qHTS for delayed death inhibitors of the malarial parasite plastid, 48 hour incubation. Potency, µM (highest dose often 28.7 µM), for the others: top-dose activity change, negative = inhibition, hits mostly inhibitors. 310,000 tested, 5.9% active. P. falciparum luciferase growth in erythrocytes, 48 h; active = well fitted inhibition curve with a large enough effect; inconclusive = small, poorly fitted or top-dose-only effect, or another doubt; inactive = no such curve, though single readings can be large or run the other way; note: % is set by controls: 0 for no effect and ±100 for the full control effect
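Read-out is firefly luciferase luminescence from an integrated reporter in P. falciparum, so falling signal marks reduced parasite growth. Infected erythrocytes were at 2% hematocrit and 0.1% parasitemia (final) in Albumax-supplemented RPMI 1640.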
SARS PLpro yeast = qHTS of Yeast-based Assay for SARS-CoV PLP. S. cerevisiae expressing SARS-CoV PLpro, growth rescue. Potency, µM (top dose mostly 32.9 µM), inactives show top-dose activity, positive = growth rescue, most hits filed as activators. 330,000 tested, 0.19% active; note: 0% is about no effect; nearly all actives have a fitted effect of over 55% in size
Numbers without * were called inactive; u = inconclusive; x = no result given; [ ] = remark or other dose. A selection: hits, their analogues and other compounds. The true share with any hit is near 10%. Unless noted, calls come from the whole dose curve. Potency is the fitted concentration of half-maximal effect.

SMILES	NS1 function inh	Pf growth 96h	Pf growth 48h	SARS PLpro yeast
Oc1cccc(/C=N/Nc2cccc3cccnc23)c1	1%	224%	-22%	2%
CN(C)CCN(CC1CCCN(Cc2ccccc2F)C1)C(=O)c1ccc(Cl)cc1 (stereo unspecified)	2%	13µM*	u	0%
O=C(c1ccccc1)N1CCN=C1c1ccccc1	11%	12µM*	-11%	-9%
O=C(CCC(=O)Nc1nnc(C2CCCCC2)s1)NCc1ccc(F)cc1	-6%	11%	38%	-8%
Oc1ccc(C2=NN(c3ccccc3)C(c3ccc(F)cc3)C2)cc1 (stereo unspecified)	-60%	u	9.3µM*	-12%
CC(C)CC(=O)NC(=S)Nc1ccc(CN2CCOCC2)cc1	4%	u	-2%	1%
CCOCCn1c(C)c(C(=O)OCC)c2cc(O)c3ccccc3c21	x	3.7µM*	2.3µM*	5%
CN(C)S(=O)(=O)c1cccc(NC(=O)Cc2ccc(-c3ccccc3)cc2)c1	-16%	u	2%	x
N#Cc1ccccc1S(=O)(=O)N1CCN(CC(O)CN2CCOCC2)CC1 (stereo unspecified)	x	-30%	-9%	0%
CCn1c(SCC(=O)c2ccc(O)c(O)c2)nnc1-c1ccc(C)cc1	10%	-28%	u	-2%
Cc1cccc(Nc2nc(N)c([N+](=O)[O-])c(N3CCOCC3)n2)c1	-6%	u	u	8%
CCOc1ccccc1OCCCC(=O)N(CC)CC(=O)Nc1ccc(NC(C)=O)cc1	x	10%	-6%	-7%
COc1ccc(CCNC(=O)c2[nH]c(C)c(C(C)=O)c2C)cc1	-3%	x	-17%	0%
COc1ccc(S(=O)(=O)N2CCN(C(=O)Cc3cccs3)CC2)cc1	-5%	-9%	5%	-16%
O=C(/C=C/c1cccs1)N1CCC2(CC1)Oc1ccc(F)cc1C(=O)C21CC(c2ccc(Cl)cc2)=NO1 (stereo unspecified)	6%	1.9µM*	9.3µM*	1%
O=C(Nc1cccc([N+](=O)[O-])c1)c1ccc(CN2CCOCC2)cc1	27%	12µM*	145%	11%
CCOc1ccc(-n2c(SCC(=O)Nc3ccc(OC)cc3)nc3c(c2=O)SCC3)cc1	-8%	50%	10%	6%
Cc1ccc(NC(=O)c2ccccc2N2C(=O)C3C4C=CC(C5CC45)C3C2=O)cc1C (stereo unspecified)	-10%	9.3µM*	u	-1%
CCn1ccnc1CN1CCCCC1C(=O)Nc1ccc(Oc2cccnc2)cc1 (stereo unspecified)	2%	19%	u	7%
COc1ccc(Nc2ccnc3ccccc23)cc1	-6%	u	12µM*	2%
CCOC(=O)CNC(=S)N(Cc1ccco1)Cc1ccccc1Cl	1%	2.6µM*	-14%	0%
O=C(Cc1ccsc1)NNC(=O)c1ccccc1Cl	x	28%	-15%	3%
Clc1ccc(C(c2ccccc2)N2CCN(c3ccccn3)CC2)cc1 (stereo unspecified)	-5%	6.6µM*	u	-2%
CN(C)c1ncc(CN2CCC(C(=O)Nc3ccc(-n4cccn4)cc3)CC2)s1	5%	17%	2.6µM*	6%
O=C(c1cccnc1)N1CCN(Cc2ccc3c(c2)OCO3)CC1	2%	4.1µM*	12%	5%
SMILES	NS1 function inh	Pf growth 96h	Pf growth 48h	SARS PLpro yeast
COc1ccc(C(O)Cn2cc([N+](=O)[O-])nc2C)cc1 (stereo unspecified)	-1%	54%	32%	0%
CN(C)c1nc2c(c(=O)[nH]c(=O)n2C)n1CCOc1ccccc1	-3%	0%	-22%	-3%
COc1cc(S(=O)(=O)N(Cc2ccccc2)CC2CCCO2)ccc1-n1cnnn1 (stereo unspecified)	-5%	-2%	-9%	-1%
CC(=O)Nc1ccc2c(c1)n(C)c(=O)n2C	9%	x	9%	u
CN(C)CCNc1ncnc2c1sc1nc(-c3ccccc3)c3c(c12)CCCC3	3%	2%	u	-2%
CCN(CC)C(=O)CC(c1ccc(OC)cc1)c1c(OC)cc(OC)c2ccc(=O)oc12 (stereo unspecified)	-4%	u	10µM*	1%
CCCCn1nc(C(=O)N(CC(C)C)c2c(N)n(CCCC)c(=O)[nH]c2=O)c2ccccc2c1=O	x	46%	-16%	3%
CCCCn1c(N)c(N(CC(C)C)C(=O)c2cccc(S(=O)(=O)N(C)c3ccccc3)c2)c(=O)[nH]c1=O	x	u	u	-4%
O=C(O)c1ccccc1C(=O)c1ccc2c(c1)CCC2	0%	17%	16%[0.00184 µM]	0%
O=C(Nc1ccc(N2CCN(C(=O)c3ccco3)CC2)c(Cl)c1)c1cc2ccccc2o1	-65%	-2%	2.9µM*	-13%
COCCn1c(SCc2cccc([N+](=O)[O-])c2)nc2ccccc2c1=O	-9%	u	9.3µM*	-3%
CCCNC(=O)c1cc(-c2ccc(O)cc2)on1	-35%	x	x	x
COc1ccc(CCNC(=O)CCOc2cc(C)ccc2C)cc1OC	-13%	u	-7%	2%
COC1=Cc2c(ccc3ccc(=O)oc23)OC1(C)C	-24%	x	7.4µM*	-7%
O=C(OC1CCOC1=O)C1CCN(S(=O)(=O)c2ccc(Cl)c(C(F)(F)F)c2)CC1 (stereo unspecified)	x	16%	-4%	-1%
CCCn1c(N)c(C(=O)CSc2nc(N)cc(=O)[nH]2)c(=O)n(C)c1=O	x	4.7µM*	u	-3%
N#Cc1cccc(NC(=O)Cn2cnc(S(=O)(=O)N3CCCCC3)c2)c1	4%	-7%	u	-1%
CCc1nc(OCC(=O)c2ccccc2)c(C#N)c2c1COC(C)(C)C2	3%	12µM*	x	15%
O=C(NO)c1ccc(OC(F)F)cc1	u	u	10µM*	8%
CCCNc1nc(C)cc(-c2cc(-c3ccc(Cl)cc3)on2)n1	0%	40%	23%	0%
COc1ccc(OC)c(NC(=O)CSc2nnc(CNC(=O)c3ccco3)o2)c1	4%	2.6µM*	x	-2%
Cc1nn(-c2ccccc2)c(Cl)c1C(=O)NCCCCNC(=O)c1c(C)nn(-c2ccccc2)c1Cl	3%	x	13µM*	0%
COc1ccc(COCC(CC(C)C)N2CCN(C(=O)c3cccc(C(F)(F)F)c3)CCC2=O)cc1 (stereo unspecified)	-23%	u	10µM*	1%
COc1ccc(NC(=O)CSc2nnc(-c3cccnc3)s2)cc1	4%	6.6µM*	11%	-9%
COCCN(C(=O)C1CCN(C(=O)c2ccccc2C)CC1)c1c(N)n(CC(C)C)c(=O)[nH]c1=O	x	-12%	8%	-2%
CCCN1C(=O)/C(=C\C=C2\N(CC)c3ccccc3C2(C)C)SC1=S	-2%	-4%	5.2µM*	0%
O=C(Nc1ccccc1)Nc1nnc(Cc2ccccc2F)s1	-2%	u	0%	-6%
CC(C)C[C@@H](CO)N(Cc1ccccc1)S(=O)(=O)N(Cc1ccccc1)[C@@H](CO)CC(C)C	x	2.6µM*	7.4µM*	2%
Cn1c(SCc2cccc(C#N)c2)nc2ccccc2c1=O	-28%	69%	10µM*	-1%
CCc1ccc(CN(C)CC(=O)Nc2ccc(S(=O)(=O)N3CCOCC3)cc2)cc1	x	u	10µM*	0%[6.58 µM]

Source: PubChem (National Center for Advancing Translational Sciences (NCATS))
